Assay results reported in PubChem BioAssay AID2417 (National Center for Advancing Translational Sciences (NCATS), 2010).
About 4,300 (3.1%) of roughly 140,000 compounds were called active. Roughly 21% stayed inconclusive and do not appear here.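 Rule for the calls: active = readout at or below -70, meaning at least 70% loss of cells showing the perinucleolar compartment, a nuclear body marking cancer cells; inconclusive = readout between -30 and a set limit; inactive = the rest.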 The sample as a whole holds a higher share of actives than the screen did.

Test: High Content Assay for Compounds that inhibit the Assembly of the Perinucleolar Compartment;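 note: plate controls were DMSO wells for no effect and camptothecin positive control wells for full effect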
Details: PC3M PTB-GFP, PNC prevalence imaging, 16 h; at 10 µM; hits give low values
Excerpt: High Content Assay for Compounds that inhibit the Assembly of the Perinucleolar Compartment NIH Chemical Genomics Center [NCGC] NIH Molecular Libraries Probe Centers Network [MLPCN] MLPCN Grant: MH082371-01A2 Assay Submitter (PI): Sui Huang, Northwestern University, Feinberg School of Medicine, Cell and Molecular Biology, Chicago, Illinois. The perinucleolar compartment (PNC) is a non-membrane-bound nuclear subdomain that is associated with but structurally distinct from the nucleolus. The PNC is a heritable trait, in which the number of PNCs per cell in daughter cells often mimics that of their mother cells. The PNC is heterogeneous in shape, is stable through interphase, disassembles during mitosis, and reassembles in early G1. The PNC is concentrated with newly synthesized RNA polymerase III (pol III) RNAs (MRP RNA, RNAse P H1 RNA, hY RNAs[hY1, 2, 5], Alu RNA, and SRP [7SL] RNA) and RNA binding proteins (nucleolin, PTB, CUG-BP, KSRP, Raver1, Raver2, and Rod). […] Extensive in vitro studies have shown that the PNC is unique to tumor cells and preferentially forms in tumor cells derived from solid tissues. Examination of cancer cell lines from various origins and malignant capacities has shown that PNC prevalence correlates with the malignancy of tumors and has the potential to be developed as a pan-cancer prognostic marker. […] Although the PNC is associated with a DNA locus and a handful of components have been identified, much remains to be investigated regarding the structure and function of the PNC and its mechanistic link to cancer. We have previously shown that PNC prevalence reduction is a valid strategy to identify compounds that can be used to study the structure and function of the PNC. It is necessary, however, to create a screening platform that is able to test a large number of compounds in an automated fashion. Here we report the development and robustness of an automated whole-cell phenotypic image-based screening assay that is capable of identifying such compounds.
PNC High Content Imaging Assay Procedure: 1. Cells at a density of 75-90% confluency in T175 flasks were harvested using 7 ml TrypLE Express cell dissociation reagent. After dissociation (5 minutes room temperature incubation) 10 ml of complete media was added to the TrypLE/cell suspension. The liquid was transferred to a 50 ml Conical tube and cells were pelleted at 1000 RPM for 5 min. Supernatant was removed and cells were resuspended to a final density of 150-200 cells/ul in complete media. 2. Cells were plated in 5 ul volume (750-1000 cells/well) into 1536 well Black uclear Aurora Low Base plates and allowed to recover and adhere at 37 C in a humidified 5% CO2 incubator for 4 hours. 3. After 4 hour incubation, compound libraries (23 nl of […] in columns 5-48) were transferred to the plates in duplicate using a 1536 well pintool. Camptothecin positive control (59 uM final) was added to column 2 and 1:3 dilutions of camptothecin was added to column 3. DMSO negative controls were present in columns 1 and 4. 4. After a 16 hour incubation in the 37 C incubator, cells were fixed by the addition of 4 ul of 6% EM grade paraformaldehyde (containing 0.1% triton X 100) directly to the cells. The plates were incubated at room temperature for 20 minutes. The liquid was removed using a 32 channel Kalypsys aspirator and the fixed cells were washed twice with 5 ul PBS followed by a final addition of 5 ul PBS containing 1 ug/ml Hoechst 33342. 5. Fixed plates were sealed and sotred at 4C until imaged. 6. Plates were imaged on an InCell 1000 automated microscope using a 20 x objective, a standard FITC filter set, no camera binning, and an exposure time of ~100-150 msec/well. 7. Data analysis. PNC prevalence was determined using the Multitarget analysis module from InCell Workstation software (V3.5 ) and analysis was run on a quad core workstation using the Incell Developer Toolbox (V1.7). […]

Activity change (PNC), negative = inhibition, inactive:
CCC(C(=O)OCC(=O)Nc1ccc(C(=O)Nc2ccc(OC)cc2)cc1)c1ccccc1 (stereo unspecified) 12.6%
CCN(CC(=O)NC1CCS(=O)(=O)C1)S(=O)(=O)c1ccccc1 (stereo unspecified) -23.3%
CCCN(CCC)C(=S)Nc1cc(C(=O)OC)ccc1C(=O)OC 27.9%
CN1CCN(c2ccc(S(=O)(=O)N3CCCCC3)cc2NC(=O)Cc2ccccc2F)CC1 41.3%
Cc1ccc(Oc2cc(NC(=O)CCCn3nc(C)c([N+](=O)[O-])c3C)cc([N+](=O)[O-])c2)cc1 5%
CCc1cccc(C)c1NC(=O)COC(=O)Cc1ccsc1 -6%
O=C(Oc1ccc([N+](=O)[O-])cc1)c1ccc2ccccc2n1 -25.3%
CNC(=O)CSc1nnnn1-c1ccc(C)cc1C -10.4%
Cc1ccc(C2C3=C(Nc4[nH]n(-c5ccccc5)c(=O)c42)c2ccccc2C3=O)cc1 (stereo unspecified) -4.45%
CC(=O)Nc1ccc(N2C(=O)C3C4CC(=O)C(c5ccccc54)C3C2=O)cc1 (stereo unspecified) 13.1%
CCOC(=O)Nc1sc(C(=O)N(C)C)c(C)c1C(=O)OCC 10.4%
O=c1oc2cc(O)ccc2cc1-c1ccc(F)cc1 13%
Cn1nccc1CNC(=O)c1ccnn1C 23.5%
O=C(N/N=C\c1ccc(Br)cc1)c1ccc(Cn2cccn2)o1 -11.4%
CCN1CN(Cc2ccccc2)CNC1=S -4.78%
Cc1ccc(C)c(NC(=O)CSc2nc3c(oc4ccccc43)c(=O)n2-c2ccccc2)c1 -5.79%
COCCNC(=O)c1ccc(N2CCC3(CC2)OCCO3)c([N+](=O)[O-])c1 -24.5%
Cc1ccc(C(=O)/C=C/c2c(C)nn(-c3ccccc3)c2Cl)cc1 -11.1%
O=C(COC(=O)c1c2c(nc3ccccc13)CCCC2)c1ccc(Br)s1 17.9%
Cc1ccc(S(=O)(=O)N(C)C)cc1NC(=O)COC(=O)c1c(C)noc1C -21.3%
OCCNCCOc1ccc(Cl)c(Cl)c1 32.5%
CCCCOc1ccc(C(=O)N/C(=C/C=C/c2ccccc2)C(=O)N2CCOCC2)cc1 -12.2%
Cc1nc2sc(C(=O)c3ccccc3)c(N)c2c2c1CCCC2 7.19%
COc1cc(OC)cc(C(=O)Nc2ccc(S(=O)(=O)Nc3cc(C)on3)cc2)c1 -25.6%
CC1CCCN(CCOCCOc2ccccc2-c2ccccc2)C1 (stereo unspecified) 40%
Cc1cc(C(F)(F)F)nn1-c1nc(-c2ccco2)cc(C(F)(F)F)n1 -13%
O=C(CN1CCN(CC(=O)Nc2ccc3c(c2)OCO3)CC1)Nc1ccc(F)cc1 -20.9%
CC(C)N1C(=O)N(c2ccccc2)C(C)(O)CC1(C)C (stereo unspecified) -24.7%
Cc1noc(NS(=O)(=O)c2ccc(N/C=C/C(=O)c3ccccc3)cc2)c1C 34.4%
COc1ccc(C(=O)CN(C(=O)c2ccc(Cl)cc2)N2C(=O)c3ccccc3C2=O)cc1 -9.88%
Cc1csc(=NC(=O)c2ccccc2)n1CCO -9.41%
CS(=O)(=O)Nc1ccc(C(=O)N2CCCC2)cc1 3.33%
CC(=O)Nc1ccc(S(=O)(=O)NCC(=O)OCc2cc(=O)oc3ccc4ccccc4c23)cc1 -24.6%
CCC(C)(C(=O)Nc1ccccc1C)N(C(=O)CNC(C)=O)c1ccc(C)cc1 (stereo unspecified) -15.4%
CCn1nc(C(=O)OCC(=O)N2c3ccccc3CC2C)c2ccccc2c1=O (stereo unspecified) -8.81%
Cc1ccc(-c2nc(CS(=O)CC(=O)N3CCN(c4ncccn4)CC3)c(C)o2)cc1 (stereo unspecified) 11.5%
CC(C)c1ccc(N2CC(C(=O)Nc3nccs3)CC2=O)cc1 (stereo unspecified) 21.8%
O=C(COC(=O)c1c2c(nc3ccccc13)/C(=C\c1cccs1)CCC2)Nc1ccccc1Cl -25.2%
Cc1scc(C(=O)NNC(=S)NCc2ccccc2)c1C 11.8%
Cc1cc(C)c2c(n1)sc1c(=O)n(-c3ccccc3)c(=O)[nH]c12 19.8%
Cc1ccc(C(=O)OCC(=O)NCc2ccc3c(c2)OCO3)s1 -9.27%
O=C(Nc1ccc2c(c1)OCO2)c1ccc(N2C(=O)c3ccccc3C2=O)cc1 -11%
O=C(CCCOc1ccccc1)Nc1cccc(C(=O)O)c1 11.1%
Cc1ccc(C(C[N+](=O)[O-])c2c(C)cc3ccccn23)cc1 (stereo unspecified) -2.04%
COc1ccccc1N1CCN(C(=O)c2cc(-c3ccc(Br)cc3)on2)CC1 15.5%
CCOC(=O)c1c(C)[nH]c(C(=O)NCc2ccccc2OC)c1C 4.85%
CC(C)CNC(=O)COC(=O)/C=C/c1ccco1 0.199%
O=C(COc1ccc2oc3c(c2c1)CCCC3)Nc1ccccn1 -26.2%
O=C1OC(c2ccc(Cl)cc2)=N/C1=C\c1cccnc1 41.2%
C/C(CCC(=O)OC[C@H]1O[C@H](C#Cc2ccccc2)C=C[C@@H]1Oc1ccc(C)cc1)=N\OC[C@@H](O)[C@H]1O[C@@H]2OC(C)(C)O[C@@H]2[C@H]1O 49%
CCCCN1C(=O)c2ccc(C(=O)Nc3ccc(S(=O)(=O)N(C)C)cc3)cc2C1=O -17.6%
Cc1ccc(N(C(=O)C(F)(F)F)C(C(=O)NC2CCCCC2)c2ccncc2)cc1C (stereo unspecified) 0.653%
CN(c1ccc(C(=O)NCCC2=CCCCC2)cc1)S(C)(=O)=O 32.9%
Cc1ccc(C(=O)N2CC(=O)Nc3ccccc32)o1 -19.5%
CC(C)n1c(SCC(=O)Nc2ccccc2N2CCCCC2)nc2c1c(=O)n(C)c(=O)n2C -24%
O=C(c1ccc2c(c1)OCO2)N1CCNc2ccccc2C1 -29.9%
CCOc1ccc(S(=O)(=O)N(CC(=O)NCC(F)(F)F)Cc2ccco2)cc1 52.1%
COc1cccc(/C=N/NC(=O)CNC(=O)c2ccc(S(=O)(=O)N3CCOCC3)cc2)c1OC 69.9%
Cc1ccc(-c2csc(SCC(=O)Nc3cc(C)on3)n2)cc1 32.6%
O=C(Nc1nc2ccccc2s1)c1ccc2c(c1)OCO2 62.8%
CCCCN(CC)C(=O)c1ccccc1Oc1ccccc1 6.14%
Cc1cc(OCCN2CCCC2)cc(C(C)C)c1 0%
COc1ccc(C(CC(=O)O)NC(=O)Cc2ccccc2)cc1 (stereo unspecified) -1.4%
CC(=O)Nc1ccc(SCC(=O)Nc2ccccc2Oc2ccccc2)cc1 -10.5%
COc1cc(/C=N\NC(=O)c2nonc2N)c(OC)cc1Br 16.4%
Cc1cc(C)nc(NC(=O)Nc2ccccc2C(F)(F)F)n1 -23.4%
CCOC(=O)N1CCN(CC(=O)c2c(C)[nH]c3ccccc23)CC1 -18.6%
COc1cccc(N2CCN(C3CC(=O)N(c4ccc(Cl)cc4)C3=O)CC2)c1 (stereo unspecified) -3.5%
Cc1ccc(S(=O)(=O)N2CCCC2C(=O)OCc2nc3sc(C)c(C)c3c(=O)[nH]2)cc1 (stereo unspecified) 7.12%
COc1cc(NC(=O)COC(=O)CSc2ccc3ccccc3c2)c(C)cc1[N+](=O)[O-] 0.296%
O=C1CC(NNc2ccccc2)C(=O)N1c1cccc(Cl)c1 (stereo unspecified) 44.7%

Activity change (PNC), negative = inhibition, active:
CCNc1nc(NC(C)C)nc(OCCOC(=O)c2ccccc2)n1 -100%
Cc1ccc(C)c(S(=O)(=O)N2CC(=O)Nc3ccccc32)c1 -86.7%
COc1ccccc1-c1nnc(NC(=O)c2ccc3ncsc3c2)o1 -121%
Cc1c(Cl)cccc1NC(=O)Nc1ccc(C(=O)N2CCCC2)cc1 -83.7%
COc1ccc(C(=O)Nc2ccc(S(=O)(=O)NC(C)C)cc2)cc1 -112%
CCN1CCN(C(=O)C2(NC(=O)Nc3cccc(F)c3)CCCCC2)CC1 -83.6%
CCOC(=O)c1c(-c2cccc(C)c2)csc1NC(=O)c1c(-c2ccccc2)noc1C -101%
CN1CCCC(OC(=O)COc2ccc(Br)cc2)C1 (stereo unspecified) -86.4%
CCOC(=O)C1C(=O)NC(N2CCN(c3ccccc3)CC2)=NC1c1ccco1 (stereo unspecified) -90%
CC(C)(C)c1cc(CN2CCN(CCC#N)CC2)cc(C(C)(C)C)c1O -122%
COc1ccc(S(=O)(=O)Nc2ccc(S(=O)(=O)N3CCCCC3)cc2)cc1OC -88.7%
CCCCCNC(=O)c1cccnc1SCC(=O)Nc1ccccc1OC -119%
O=C(CSc1nc(-c2ccco2)cc(C(F)(F)F)n1)N1CCc2ccccc2C1 -123%
C/C=C/c1ccc(OCCOc2ccc(C=O)cc2OC)c(OC)c1 -108%
CCCCOc1ccc(Cl)cc1CSc1nncn1N -89.7%
N/C(=N\c1nc2ccccc2o1)NC(=O)C(Cc1ccccc1)N1C(=O)c2ccccc2C1=O (stereo unspecified) -100%
CC(C)C1C2=C(CC(C)(C)CC2=O)ON1c1ccccc1 (stereo unspecified) -90.5%
CCOC(=O)C1CCc2nc3ccccc3c(=O)n21 (stereo unspecified) -123%
Cc1ccc(S(=O)(=O)N(C)C)cc1NC(=O)/C=C/c1cccs1 -119%
COc1ccc(CC(=O)Nc2ccc(C(=O)NC(C)(C)C)cc2)cc1 -85%
